Hits are enriched below; roughly 5.7% of the tested compounds scored in any of these assays.
hcDAF12 agonist = activators of H. contortus DAF-12 nuclear receptor. HEK293 hcDAF-12 lit1-tk-luc reporter, luminescence; 0% DMSO, 100% Δ7-dafachronic acid. activation, % at 6.8 µM. 370,000 tested, 1.4% active;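 active = activation above the mean of all tested compounds plus 3 SD, cut at about 5.5% in these data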;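 also: 100% = response to 3 µM Δ7-dafachronic acid high control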
ssDAF-12 act = activates DAF-12 receptor from parasite S. stercoralis | HEK293 ssDAF-12/GRIP1 lit1-tk-luc reporter, luminescence; % of 3 µM dafachronic acid response | activation, % at 6.8 µM | 370,000 tested, 1% active;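 active = activation above the mean over all tested compounds plus 3 SD, cut at about 0.9% in these data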;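 also: 0% = DMSO-only wells and 100% = 3 µM delta7-dafachronic acid wells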
DAX1 inh-1 = inhibitors of DAX1 repression of SF-1 activated StAR promoter; 370,000 tested, 1.1% active; inhibition, % at 6.8 µM; HEK293T StAR-luciferase reporter, SF-1/DAX-1 repression relief;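 active = inhibition above the mean over all tested compounds plus 3 SD, cut at about 3.6% in these data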;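 also: 0% = DAX-1 cells with DMSO and 100% = cells lacking DAX-1 with DMSO; higher inhibition means more luminescence from relief of DAX-1 repression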
AHR activator = activators of human aryl hydrocarbon receptor; P35869; AHR-responsive luciferase reporter cells, luminescence; activation, % at 5 µM; 320,000 tested, 2.5% active; AID 2796; in the data active = activation above about 47%;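 also: 0% = vehicle wells and 100% = reference agonist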
hgDAF-12 ag = hgDAF-12 agonism, primary luciferase screen; HEK293 GAL4-hgDAF12 UAS-luciferase reporter, agonist luminescence; normalized to butyrate control; activation, % at 6.8 µM; 370,000 tested, 1.8% active; AID 687014;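 active = activation above a cutoff set at the mean of all screened compounds plus 3 SD, cut at about 10% in these data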;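 also: 0% = DMSO wells and 100% = sodium butyrate wells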
DAX1 inh-2 = inhibitors of human orphan nuclear receptor DAX1 (NR0B1); P51843; HEK293 Gal4-DAX1 luciferase reporter, luminescence; inhibition, % at 6.75 µM; 340,000 tested, 0.99% active; AID 504766;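 active = inhibition above the mean over all tested compounds plus 3 SD, cut at about 4.2% in these data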;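 also: 0% = DAX1-transfected cells with DMSO and 100% = empty-vector control cells with DMSO; inhibition shows as a rise in luminescence from relieved DAX1 repression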
Target sequence (P51843 207-470 limits assumed): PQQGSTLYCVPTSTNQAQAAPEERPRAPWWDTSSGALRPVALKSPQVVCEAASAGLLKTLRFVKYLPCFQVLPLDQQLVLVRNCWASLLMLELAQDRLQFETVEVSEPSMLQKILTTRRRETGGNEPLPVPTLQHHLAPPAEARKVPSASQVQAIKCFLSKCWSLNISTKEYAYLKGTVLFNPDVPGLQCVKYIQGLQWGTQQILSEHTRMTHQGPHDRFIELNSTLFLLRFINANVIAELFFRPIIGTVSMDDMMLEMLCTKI
hgDAF12 conf = confirmation of H. glycines DAF-12 agonists | shares compounds with hgDAF-12 ag | HEK293 GAL4-hgDAF12 luciferase reporter, agonist mode; percent of butyrate response | activation, % at 6.8 µM | 3,300 tested, 80% active | AID 743050;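 active = mean activation over triplicate wells above the hit cutoff derived from the earlier primary screen, cut at about 11% in these data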;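 also: 0% = DMSO low control and 100% = 2 mM sodium butyrate high control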
LXR ag 2 = activates human LXR-beta, counter-screen for DAF-12 agonists. shares compounds with hgDAF-12 ag. HEK293 Gal4-LXR luciferase reporter, 24 h. activation, % at 6.8 µM. 3,300 tested, under 10 active. AID 743051;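 active = mean activation of the triplicate above a set limit carried over from the primary screen, none filed active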
An asterisk follows results filed as active; nt = not tested or not shown.

SMILES	hcDAF12 agonist	ssDAF-12 act	DAX1 inh-1	AHR activator	hgDAF-12 ag	DAX1 inh-2	hgDAF12 conf	LXR ag 2
Oc1ccc(-c2csc(-c3cccnc3)n2)c(O)c1	0	0	1	4	25*	1	20*	1
CSc1cccc(NC(=O)c2cnn3ccccc23)c1	5	1.7*	2	21	18*	2	20*	1
N#Cc1c(NC(=S)NC(=O)c2ccccc2)sc2c1CCCC2	-1	-2	0	18	3	1	nt	nt
Cc1cccc(C)c1Nc1nnc(SCC(=O)c2ccc(Br)s2)s1	0	0	0	1	-1	1	nt	nt
CCC(=O)Nc1ccc(C(=O)CSc2nc3ccccc3[nH]2)cc1	0	0	0	0	0	1	nt	nt
Cc1cccc(CN2CCC(C(=O)Nc3ccc(-n4nc(C)cc4C)cc3)CC2)n1	-3	-1	0	0	-1	1	nt	nt
OCCCNc1ncnc2c1[nH]c1ccccc12	3	-1	0	23	-1	2	nt	nt
COc1ccc2oc(C(=O)NN3C(C)CCCC3C)c(C)c2c1 (stereo not given)	-1	-2	1	4	-4	0	nt	nt
COc1cc(/C=N/NC(=O)c2cccc(NC(=O)c3ccccc3C)c2)ccc1O	-1	-1	0	15	3	-1	nt	nt
CC(=O)Nc1ccc(/C(N=Nc2ccccc2)=N/N=C(N)N)cc1	5	1.6*	3	nt	13*	4.5*	16*	1
CCOc1ccc2nc(NC(=O)COC)sc2c1	2	1	4.5*	11	14*	0	16*	1
N/C(=N\OC(=O)COc1ccc(Br)cc1Cl)c1ccncc1	6.3*	0	4.0*	3	14*	2	16*	1
Cc1cccc2c(SCC(N)=O)nc(-c3ccccc3)nc12	0	0	0	35	2	4	nt	nt
O=C(/C=C/c1ccc(O)cc1)c1ccccc1	1	-1	1	4	9	3	nt	nt
CCOc1ncccc1C(=O)NCc1ccccc1	nt	nt	nt	-2	nt	nt	nt	nt
O=C(Nc1nc2c(Br)cccc2s1)c1ccc2c(c1)OCCO2	3	0	nt	nt	15*	nt	5	1
COc1ccc(C=NNC(=O)c2cc(C)oc2C)cc1O	2	-1	0	2	13*	0	14*	0
NC(=O)c1ccccc1N/C=C/C(=O)c1ccco1	3	0	2	12	9	2	nt	nt
COc1c(O)ccc(/C=N/NC(=O)c2ccc3c(c2)OCCO3)c1[N+](=O)[O-]	2	0	2	5	15*	3	9	0
O=C(c1ccc(Cl)s1)N1CCc2ccccc21	6.4*	1.5*	2	-4	15*	3	18*	0
O=C(CSc1nc2ccc(NC(=O)CSc3nnnn3-c3ccccc3)cc2s1)Nc1ccccc1	2	-1	-1	16	-2	-2	nt	nt
CC[C@@]1(C(=O)OC)N[C@H](CN(C)C(=O)Nc2ccc(OC)cc2)[C@@H]2C(=O)N(Cc3ccccc3)C(=O)[C@@H]21	0	0	1	0	14*	0	6	0
COc1ccccc1CN(C)C(=O)c1cc(-c2cc(OC)c(OC)c(OC)c2)nc2ccccc12	-4	-1	-2	32	-6	-4	nt	nt
CCOC(=O)c1c(C)[nH]c(C(=O)CSc2nccc(C)n2)c1C	1	-1	1	0	10	1	nt	nt
Cc1ccc(OCC(=O)N(C)CC(=O)Nc2cccc(F)c2)cc1	0	-1	-1	-1	0	1	nt	nt
COc1cccc(CSc2nc3ccncc3[nH]2)c1	2	0	3	28	15*	-1	14*	1
